Results published in PubChem BioAssay (EPA / NIEHS).
The source made the active and inactive calls. The calls were made as follows: active = hit-call score of the fitted dose curve at least 0.9, where 1 is the maximum; inactive = score below 0.9.

Assay: BSK_3C_Proliferation: Cell Proliferation Assessment in the BioMAP Diversity Plus: 3C Assay (AID 2283006);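 as to AC50: potency may reflect either rise or fall in cell number versus DMSO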
Conditions: primary human endothelial cells (HUVEC)
Protocol: BSK_3C is a cell-based, multiplexed-readout assay that uses umbilical vein endothelium, a human vascular primary cell, with measurements taken at 24 hours after chemical dosing in a 96-well plate.BSK_3C_Proliferation is an assay component measured in the BSK_3C assay. It measures 0.1% sulforhodamine related to cell proliferation using Sulforhodamine staining technology.Data from the assay component BSK_3C_Proliferation was analyzed into 1 assay endpoint. This assay endpoint, BSK_3C_Proliferation, was analyzed with bidirectional fitting relative to DMSO as the negative control and baseline of activity. Using a type of viability reporter, measures of total protein for gain or loss-of-signal activity can be used to understand the viability at the cellular-level. Furthermore, this assay endpoint can be referred to as a secondary readout, because this assay has produced multiple assay endpoints where this one serves a viability function. To generalize the intended target to other relatable targets, this assay endpoint is annotated to the cell cycle intended target family, where the subfamily is proliferation.
The levels of cell surface (or secreted, indicated by the prefix "s") biomarker endpoints were measured by ELISA. Overt cytotoxicity to cells in confluent adherent cultures (all systems other than the BT system) was assessed by measuring total protein levels using sulforhodamine B (SRB) staining in parallel cultures at the time of biomarker measurements, indicated as SRB endpoints. For proliferation assays for adherent cell types, individual cell types are cultured at sub-confluence and relative cell numbers quantified by SRB staining at time points optimized for each system (48 h: 3C and CASM3C systems; 72 h: BT and HDF3CGF systems; 96 h: SAg system). SRB was performed by staining cells with 0.1% SRB after fixation with 10% TCA and reading wells at 560 nm.Viability and proliferation of PBMC (T cells) was quantified by Alamar Blue reduction for the SAg and BT systems. For PBMC viability (referred to as PBMC Cytotoxicity within the assay endpoint names), cells were plated (75,000/well in a 96-well plate) and then chemical samples added for 1 h before addition of activators, SEB and TSST-1 (20 ng/mL final concentration each). Cells were incubated for 90 h. Then, Alamar Blue (20 uL/well) (Invitrogen, Cat DAL1100) was added for 6 h, and the plates were read with a fluorescence microplate reader at 546/580 nm (excitation/emission). For PBMC proliferation, cells were plated and activated as above but incubated for only 16 h prior to addition of Alamar Blue. Plates were read after 6 h.
In the case of `COCC(C)OCC(C)OCC(C)O` (stereo not given), the outcome was “inactive”. With `C[C@]12CC[C@@H]3c4ccc(O)cc4CC[C@H]3[C@@H]1CC[C@H]2O` the AC50 was 9.12 µM (active). In the case of `CC(=O)N1CCN(c2ccc(OC[C@H]3CO[C@](Cn4ccnc4)(c4ccc(Cl)cc4Cl)O3)cc2)CC1`, the AC50 was 23.8 µM (active). For `Clc1cc(Cl)c2c(c1)N=C1CCCCCN1C2`, the outcome was “inactive”. In the case of `CCCCCc1ccc(N)cc1`, the AC50 was 6.3 µM (active). In the case of `Cc1cc(F)ccc1-c1cc(N2CC[C@@H](O)[C@H]2CO)ncc1N(C)C(=O)C(C)(C)c1cc(C(F)(F)F)cc(C(F)(F)F)c1`, the AC50 was 5.65 µM (active). In the case of `CCCCCCCC[Si](OCC)(OCC)OCC`, the AC50 was 18.4 µM (active). With `Cc1ccc(C(C)C)cc1` the outcome was “inactive”. With `Oc1ccccc1` the outcome was “inactive”. With `COc1ccc2cc(S(=O)(=O)N[C@H](CC(=O)N[C@H](Cc3ccc(CN4[C@H](C)CCC[C@@H]4C)cc3)C(=O)N(C)C(C)C)c3ccc4c(c3)OCO4)ccc2c1` the AC50 was 22 µM (active). With `CC(C)(C)c1cc(/C=C2\SC(N)=NC2=O)cc(C(C)(C)C)c1O` the AC50 was 13.4 µM (active). In the case of `CC/C(=C(/CC)c1ccc(O)cc1)c1ccc(O)cc1`, the AC50 was 20 µM (active). In the case of `CCCCOC(=O)c1ccc(O)cc1`, the outcome was “inactive”. With `CCCCCCCCCCCCO` the AC50 was 30.2 µM (active). In the case of `O=c1ccc2ccccc2o1`, the outcome was “inactive”. For `CCCCCCCCOc1ccc(C(=O)c2ccccc2)c(O)c1`, the AC50 was 30.1 µM (active). With `OC12N=C(c3ccccc3)SC1Cc1cc(Cl)ccc12` (stereo not given) the AC50 was 31.5 µM (active). With `CC(C)(C)c1csc(-c2cc3cc(OCc4ccccc4CC(=O)O)ccc3o2)n1` the AC50 was 18.1 µM (active). For `CC1(C)NC(=O)N(c2ccc([N+](=O)[O-])c(C(F)(F)F)c2)C1=O`, the outcome was “inactive”. For `O=C1O[C@H]([C@@H](O)CO)C(O)=C1O`, the outcome was “inactive”. With `O=C(O)Cn1c(=O)n(Cc2ccc(Br)cc2F)c(=O)c2ccc(Cl)cc21` the outcome was “inactive”. With `CCCCCCCCCCCC[N+](C)(C)C` the AC50 was 20.8 µM (active). For `CC(C)(c1cc(Br)c(O)c(Br)c1)c1cc(Br)c(O)c(Br)c1`, the AC50 was 28 µM (active). In the case of `CCCCOC(=O)CC(CC(=O)OCCCC)(OC(C)=O)C(=O)OCCCC`, the AC50 was 31.5 µM (active). In the case of `COc1cccc([C@H](O)C2CCN(CCc3ccc(F)cc3)CC2)c1OC`, the outcome was “inactive”. In the case of `Oc1ccc2ccccc2c1`, the AC50 was 10.7 µM (active). For `CCN(Cc1cccc(S(=O)(=O)O)c1)c1ccc(C(=C2C=CC(=[N+](CC)Cc3cccc(S(=O)(=O)O)c3)C=C2)c2ccccc2S(=O)(=O)[O-])cc1`, the outcome was “inactive”. With `CCO[Si](CCCNC(N)=O)(OCC)OCC` the outcome was “inactive”. For `NC(=O)c1nc(-c2cccc(-c3cc(F)ccc3OCC(F)(F)C(F)(F)F)c2)n[nH]1`, the AC50 was 32.4 µM (active). In the case of `c1ccc2ccccc2c1`, the outcome was “inactive”. For `Cc1ncc(CO)c(CO)c1O`, the outcome was “inactive”. For `Cc1cn([C@H]2C[C@H](N=[N+]=[N-])[C@@H](CO)O2)c(=O)[nH]c1=O`, the outcome was “inactive”. For `O=C(O)Cc1cc(I)c(Oc2ccc(O)c(I)c2)c(I)c1`, the AC50 was 9.41 µM (active). In the case of `CCCC(=O)OCCC(C)C`, the outcome was “inactive”. With `CCOC(=O)O[C@H](C)OC(=O)c1ccc2c(c1)cc(C(=O)NC1CCN(C(C)C)CC1)n2Cc1cc(-c2ccc(Cl)s2)on1` the AC50 was 1.77 µM (active). For `CC1=CC(=O)/C(=C(/C)O)C(=O)O1`, the outcome was “inactive”. With `CN(C[C@@H](CC[N+]12CCC(C3CCCCC3)(CC1)CC2)c1ccc(Cl)c(Cl)c1)C(=O)c1cc(C(F)(F)F)cc(C(F)(F)F)c1` the AC50 was 12.9 µM (active). In the case of `CCCCCCCCOC(=O)c1cc(O)c(O)c(O)c1`, the AC50 was 17 µM (active). For `Cc1occc1C(=O)Nc1ccc(C(=O)N2CCC(F)(F)/C(=C\C(=O)N3CCC(N4CCCCC4)CC3)c3ccccc32)cc1`, the outcome was “inactive”. For `CCCCCCCCCCCO`, the AC50 was 34.2 µM (active).
